Experimental data taken from the antibiotic and cytotoxicity screens of Wong et al. (2023).
Hit rate of the full screen: of about 39,000 compounds, about 500 (1.3%) were called active. This is one part of a sample in which actives are shown more often than they occur.

The compounds below were run on S. aureus RN4220 (assay: growth inhibition call (relative growth <= 0.2)). Settings: 50 µM.

Growth inhibition call, active:
CCC[C@@H]1C[C@@H](C(=O)N[C@@H]([C@H]2O[C@H](SC)[C@H](O)[C@@H](O)[C@H]2O)[C@@H](C)O)N(C)C1
CCCC[P+](CCCC)(CCCC)Cc1ccc(NC(=O)[C@H](Cc2ccc3ccccc3c2)N/C(=N/C2CCCCC2)NC2CCCCC2)cc1
CC[C@@H](C)NCCCCOc1ccc(Cl)cc1C(C)(C)C
O=C1OCCN1N=Cc1ccc([N+](=O)[O-])o1
N#CC(c1ccc(Cl)cc1)c1c(Cl)cc(-n2ncc(=O)[nH]c2=O)cc1Cl (stereo unspecified)
COc1ccc2[nH]c(=O)[nH]c(=O)c2c1
C[C@@H](O[C@H]1OCCN(Cc2n[nH]nc2CN(C)C)[C@H]1c1ccc(F)cc1)c1cc(C(F)(F)F)cc(C(F)(F)F)c1
O=C(Nc1ccccc1)c1ccccc1O
CC(O)C1C(=O)N2C(C(=O)O)=C(SC3CNC(C(=O)N(C)C)C3)C(C)C12 (stereo unspecified)
NCC1OC(OC2C(CO)OC(OC3C(O)C(N)CC(N)C3OC3OC(CO)C(O)C(O)C3N)C2O)C(N)C(O)C1O.O=S(=O)(O)O (stereo unspecified)
CN(C)[C@@H]1C(=O)[C@@H](C(N)=O)C(=O)[C@@]2(O)C(=O)[C@H]3C(=O)c4c(O)ccc(Cl)c4[C@@H](O)[C@H]3C[C@@H]12
C[C@@H]1CN([C@@H](C)CO)C(=O)c2cccc(NS(C)(=O)=O)c2O[C@@H]1CN(C)C(=O)Nc1ccc(C(F)(F)F)cc1
CC1(Cn2ccnn2)C(C(=O)O)N2C(=O)CC2S1(=O)=O (stereo unspecified)
C#CC[C@H](c1nc2cc(Cl)ccc2c(=O)n1Nc1ccccc1)N(CCCN)C(=O)c1cccc(Cl)c1F
O=c1oc2ccccc2c(O)c1Cc1c(O)c2ccccc2oc1=O
CC(C)(C)c1ccc(OC[C@@H](O)CN)cc1
O=C(C[C@@H]1CC[C@@H]2[C@H](COC[C@@H](O)CN2C(=O)Nc2ccc(Cl)c(Cl)c2)O1)NCc1ccncc1

Growth inhibition call, inactive:
C[C@@H]1CN([C@H](C)CO)C(=O)CCCn2cc(nn2)CO[C@H]1CN(C)C(=O)c1ccc(N2CCN(C)CC2)cc1
COc1ccc(NC(=O)N(C)C[C@@H]2OCCCC[C@H](C)Oc3ccc(NC(=O)C4CCCCC4)cc3C(=O)N([C@H](C)CO)C[C@H]2C)cc1
C[C@@H]1CN([C@@H](C)CO)C(=O)c2cc(NC(=O)Cc3ccccc3)ccc2O[C@@H](C)CCCCO[C@H]1CN(C)C(=O)Nc1cccc2ccccc12
C[C@H](CO)N1C[C@H](C)[C@@H](CN(C)Cc2ccccc2)Oc2ccc(NC(=O)Nc3ccc(C(F)(F)F)cc3)cc2C1=O
COc1ccc2c3c([nH]c2c1)[C@H](CO)N(C[C@]13CCN(CC1)CC1CCCCC1)C(=O)Nc1cccc(c1)F
O=C(Cn1cc(CN2C(=O)COC[C@H]2c2ccccc2)nn1)N1CCC2(CC1)C(=O)NCN2c1ccccc1
COc1cccc(S(=O)(=O)N(C)C[C@H]2OCc3cnnn3CCCC(=O)N([C@@H](C)CO)C[C@@H]2C)c1
COc1ccc([C@@H](NC(=O)C2CCN(Cc3ccc(Oc4ccccc4)cc3)CC2)c2ccccn2)cc1
C=CCOC(=O)[C@@H]1[C@H]2C(=O)O[C@H](c3ccccc3)[C@H](c3ccccc3)N2[C@H](c2ccc(OCCOC(=O)[C@@H]3C[C@@H]4C(=O)N[C@@H](Cc5ccccc5)C(=O)N4[C@@H]3c3ccc(O)cc3)cc2)[C@@]12C(=O)Nc1ccccc12
C[C@@H]1CN([C@@H](C)CO)S(=O)(=O)c2ccc(C#CCN(C)C)cc2O[C@@H]1CN(C)S(C)(=O)=O
CCCCCOc1ccc([C@H]2C(C(=O)c3ccc4c(c3)OCCO4)=C(O)C(=O)N2Cc2ccco2)cc1
Cc1noc(C)c1S(=O)(=O)Nc1ccc2c(c1)C(=O)N([C@@H](C)CO)C[C@@H](C)[C@@H](CN(C)C(=O)NC(C)C)O2
COc1ccc(NC(=O)Nc2ccc3c(c2)C(=O)N([C@H](C)CO)C[C@H](C)[C@@H](CN(C)S(=O)(=O)c2ccccc2)OCCCC[C@H](C)O3)cc1
O=C(N[C@H]1CC[C@@H](CC(=O)N2CCOCC2)O[C@H]1CO)c1ccc2c(c1)OCO2
Cl.N=C(NN=Cc1ccc(Cl)cc1)NN=Cc1ccc(Cl)cc1
Cc1ccccc1S(=O)(=O)N1[C@@H]2Cn3c(cccc3=O)[C@H]1[C@@H](C(=O)N1CCOCC1)[C@@H]2CO
CN1CCN(C(=O)C[C@H]2CC[C@@H]3[C@H](COc4ccc(NC(=O)c5cscn5)cc4C(=O)N3C)O2)CC1
Cc1ccc(S(=O)(=O)N(C)C[C@@H]2Oc3ccc(NC(=O)Nc4cccc5ccccc45)cc3C(=O)N([C@@H](C)CO)C[C@H]2C)cc1
COCC#Cc1ccc2c(c1)O[C@H](CN(C)S(=O)(=O)c1ccc(C)cc1)[C@H](C)CN([C@@H](C)CO)S2(=O)=O
Cc1csc2c(Cl)ncnc12
Cc1ccc(S(=O)(=O)N(C)C[C@@H]2Oc3ncc(C#CCC(C)C)cc3C(=O)N([C@@H](C)CO)C[C@H]2C)cc1
COc1ccc(S(=O)(=O)N(C)C[C@H]2OCCCC[C@H](C)Oc3ccc(NS(C)(=O)=O)cc3C(=O)N([C@H](C)CO)C[C@H]2C)cc1
C[C@@H]1CN([C@@H](C)CO)C(=O)Cc2cc(NC(=O)c3ccncc3)ccc2O[C@H]1CN(C)S(=O)(=O)c1ccc(Cl)cc1
C[C@@H]1CCCCO[C@@H](CN(C)C(=O)C2CCCCC2)[C@@H](C)CN([C@H](C)CO)C(=O)c2cc(NC(=O)C3CCCCC3)ccc2O1
C[C@@H]1CN([C@H](C)CO)C(=O)c2cccc(NC(=O)NC3CCCCC3)c2O[C@H]1CN(C)C(=O)Nc1cccc2ccccc12
O=C(Nc1ccc(Cl)cc1C(=O)c1ccc(Cl)cc1)c1cc(Br)ccc1NS(=O)(=O)c1ccc(Cl)cc1
COc1ccc(S(=O)(=O)N(C)C[C@H]2OCCCC[C@@H](C)Oc3ccc(NC(=O)Nc4ccc(F)cc4)cc3C(=O)N([C@@H](C)CO)C[C@H]2C)cc1
CO[C@@]1(NC(=O)CSC[C@@H](N)C(=O)O)C(=O)N2C(C(=O)O)=C(CSc3nnnn3C)CS[C@@H]21
C[C@H](CO)N1C[C@H](C)[C@H](CN(C)S(=O)(=O)c2ccccc2)Oc2ccc(NS(C)(=O)=O)cc2C1=O
C[C@@H]1CCCCO[C@@H](CN(C)C(=O)Nc2ccc(C(F)(F)F)cc2)[C@@H](C)CN([C@H](C)CO)C(=O)c2cc(NS(=O)(=O)c3cn(C)cn3)ccc2O1
Cc1nn(C)cc1NC(=O)C[C@H]1CC[C@@H]2[C@H](COc3ccc(NC(=O)C4CCOCC4)cc3C(=O)N2C)O1
NCCCC[C@@H](N)C(=O)N[C@@H](Cc1c[nH]c2ccccc12)C(=O)N[C@@H](CCCCN)C(=O)O
C[C@@H]1CN([C@H](C)CO)C(=O)c2ccccc2-c2ccccc2CO[C@@H]1CN(C)Cc1ccc(C(F)(F)F)cc1
C[C@@H]1CCCCO[C@H](CN(C)C(=O)Nc2ccc(C(F)(F)F)cc2)[C@H](C)CN([C@@H](C)CO)C(=O)c2cc(NC(=O)Nc3ccc(C(F)(F)F)cc3)ccc2O1
C[C@@H]1CN([C@H](C)CO)C(=O)c2cc(NS(=O)(=O)c3ccc(F)cc3)ccc2O[C@@H](C)CCCCO[C@H]1CN(C)C(=O)Nc1ccccc1
COc1ccc2c3c([nH]c2c1)[C@@H](CO)N(C[C@]13CN(CCc2ccccc2)C1)C(=O)CN1CCOCC1
C[C@H]1CN([C@@H](C)CO)S(=O)(=O)c2ccc(C#CCN(C)C)cc2O[C@H]1CN(C)Cc1cccnc1
CC(Cc1cccc(C(F)(F)F)c1)NCCOC(=O)c1ccccc1.Cl (stereo unspecified)
COc1ccc(CNC(=O)C[C@@H]2CC[C@@H]3[C@H](COc4ccc(NC(=O)C5CC5)cc4C(=O)N3C)O2)cc1
COc1ccc(S(=O)(=O)N(C)C[C@@H]2Oc3c(NC(=O)C4CC4)cccc3C(=O)N([C@@H](C)CO)C[C@@H]2C)cc1
NCC1OC(OC2C(N)CC(N)C(O)C2OC2OC(CO)C(O)C2O)C(N)C(O)C1O.O=S(=O)(O)O (stereo unspecified)
C[C@@H]1CCCCO[C@H](CN(C)C(=O)Nc2cccc3ccccc23)[C@@H](C)CN([C@@H](C)CO)C(=O)c2cc(NC(=O)Nc3ccc(F)cc3)ccc2O1
C[C@H](CO)N1C[C@H](C)[C@@H](CN(C)Cc2ccc(C(F)(F)F)cc2)OCCCC[C@H](C)Oc2ccc(NS(=O)(=O)c3cn(C)cn3)cc2C1=O
C[C@H](CO)N1C[C@H](C)[C@H](CN(C)C(=O)Nc2ccc(C(F)(F)F)cc2)Oc2c(NC(=O)Nc3ccccc3)cccc2C1=O
Cc1noc(C)c1NC(=O)Nc1cccc2c1O[C@H](CN(C)Cc1ccc(C(=O)Nc3ccccc3N)cc1)[C@@H](C)CN([C@H](C)CO)C2=O
COc1ccc([Si](C)(C)[C@H]2[C@H](CC(=O)N3CCC[C@H]3CO)O[C@@]3(C(=O)N(Cc4ccc(N5CCCCC5=O)cc4)c4ccccc43)[C@@H]2C)cc1
O=C1OC(c2ccc(O)cc2)(c2ccc(O)cc2)c2ccccc21
O=C(C[C@@H]1CC[C@@H]2[C@H](COC[C@H](O)CN2S(=O)(=O)c2ccccc2)O1)N1CCOCC1
CN(C)c1cc(NC(=O)CNC(C)(C)C)c(O)c2c1C[C@H]1C[C@H]3[C@H](N(C)C)C(=O)C(C(N)=O)=C(O)[C@@]3(O)C(=O)[C@H]1C2=O
C[C@H](CO)N1C[C@H](C)[C@H](CN(C)Cc2ccccc2)Oc2ccc(NC(=O)CCN3CCOCC3)cc2CC1=O
COc1ccc(S(=O)(=O)Nc2ccc3c(c2)CC(=O)N([C@@H](C)CO)C[C@H](C)[C@H](CN(C)C(=O)Nc2c(C)noc2C)O3)cc1
Cn1c(=O)c(F)c(Nc2ccc(I)cc2F)c2c(=O)n(C[C@@H](O)CO)cnc21
Cc1noc(C)c1NC(=O)Nc1ccc2c(c1)CC(=O)N([C@H](C)CO)C[C@@H](C)[C@@H](CN(C)C(=O)Nc1ccc(C(F)(F)F)cc1)O2
C[C@@H]1CN([C@H](C)CO)C(=O)c2cccc(NC(=O)Nc3ccc(C(F)(F)F)cc3)c2O[C@@H]1CN(C)C(=O)Nc1ccc2c(c1)OCO2
